Laboratory results published in PubChem BioAssay.
Several values for one entry are separate records, joined by “and”; a condition that tells them apart may be missing. Identical values can stand only once. Activity calls are given as the source filed them.

Key:
[1] = binders of probe aFSTL3 on microarray, primary screen, stem cell growth factor project, biochemical, small-molecule microarray, fluorescence 635/667 (AID 1064); settings: higher = more signal; small-molecule microarray, probe aFSTL3, fluorescence unless noted;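 further: measures binding of the biotinylated anti-FSTL3 antibody to printed compounds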
[2] = binders from COS7 lysate, DM2A8 probe, primary screen, torsin A project, cell lysate, small-molecule microarray, fluorescence 635/667 (AID 1065); settings: higher = more signal; small-molecule microarray, COS7 cell lysate, probe DM2A8, fluorescence, COS7 lysate expressing mutant human TOR1A unless noted
[3] = binders of probe aFGF2 on microarray, primary screen, stem cell growth factor project, biochemical, small-molecule microarray, fluorescence 635/667 (AID 1067); settings: higher = more signal; small-molecule microarray, probe aFGF2, fluorescence unless noted;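 further: measures binding of biotinylated aFGF2 protein to printed compounds on slides; z-score merges feature fluorescence and signal-to-noise across triplicate slides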
[4] = binders of probe aFGF10 on microarray, primary screen, stem cell growth factor project, biochemical, small-molecule microarray, fluorescence 635/667 (AID 1071); settings: higher = more signal; small-molecule microarray, probe aFGF10, fluorescence unless noted;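 further: score merges 667 nm spot intensity and signal to noise from triplicate slides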
[5] = target: Neurogenic locus notch homolog protein 2 (Homo sapiens) (UniProt Q04721); assay: Notch2 binders on small-molecule microarrays, primary screen, biochemical, small-molecule microarray, 635 nm fluorescence, stem cell growth factors (AID 1073); settings: Notch2 binding, higher = more signal
[6] = target: Pro-neuregulin-1, membrane-bound isoform (Homo sapiens) (UniProt Q02297); assay: NRG1 binders on small-molecule microarrays, primary screen, psychiatric disease protein project, biochemical, small-molecule microarray, fluorescence 635/667 (AID 1075); settings: NRG1 binding, 635 nm fluorescence, higher = more signal;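 further: score combines 667 nm spot fluorescence with signal to noise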
[7] = test system: Neuregulin-1 EGF-like domain; assay: binders of neuregulin-1 EGF-like domain, primary screen, biochemical, small-molecule microarray, 635 nm fluorescence (AID 1081); settings: small-molecule microarray binding, higher = more signal;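 further: binding of the protein to compounds printed on small-molecule microarray slides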
[8] = FRG1 promoter luciferase signal modulators, primary screen, FRG1 inhibition for FSHD, cell-based, C2C12 myotubes, firefly/Renilla luciferase, luminescence (AID 1084); settings: higher = more signal, called active from +8 up or from −8 down unless noted
[9] = binders of probe aFST on microarray, primary screen, stem cell growth factor project, biochemical, small-molecule microarray, fluorescence 635/667 (AID 1086); settings: higher = more signal;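 further: score merges 667 nm fluorescence with signal-to-noise of each printed compound spot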
[10] = binders of probe aHhip on microarray, primary screen, stem cell growth factor project, biochemical, small-molecule microarray, fluorescence 635/667 (AID 1087); settings: higher = more signal;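 further: score merges spot fluorescence at 667nm with spot signal to noise ratio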

Pro-neuregulin-1, membrane-bound isoform (Homo sapiens), sequence (Q02297 whole entry, looked up, the tested form may be a part, canonical isoform): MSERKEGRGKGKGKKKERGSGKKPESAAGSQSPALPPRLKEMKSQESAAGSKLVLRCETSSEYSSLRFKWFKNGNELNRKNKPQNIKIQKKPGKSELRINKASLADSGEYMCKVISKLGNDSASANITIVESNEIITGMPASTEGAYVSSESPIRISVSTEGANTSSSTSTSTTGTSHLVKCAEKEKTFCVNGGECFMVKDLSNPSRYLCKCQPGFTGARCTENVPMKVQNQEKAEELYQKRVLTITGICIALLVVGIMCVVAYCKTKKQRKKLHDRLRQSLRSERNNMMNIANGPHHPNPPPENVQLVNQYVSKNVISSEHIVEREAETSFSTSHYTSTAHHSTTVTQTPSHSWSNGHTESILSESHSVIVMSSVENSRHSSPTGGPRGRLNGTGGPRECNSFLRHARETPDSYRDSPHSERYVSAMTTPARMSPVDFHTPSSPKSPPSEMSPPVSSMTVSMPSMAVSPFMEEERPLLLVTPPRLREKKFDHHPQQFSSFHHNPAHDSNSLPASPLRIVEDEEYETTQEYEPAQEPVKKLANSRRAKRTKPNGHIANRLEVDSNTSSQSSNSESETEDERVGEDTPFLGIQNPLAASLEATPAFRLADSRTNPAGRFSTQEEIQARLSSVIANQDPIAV
Neurogenic locus notch homolog protein 2 (Homo sapiens), sequence (Q04721 whole entry, looked up, canonical isoform): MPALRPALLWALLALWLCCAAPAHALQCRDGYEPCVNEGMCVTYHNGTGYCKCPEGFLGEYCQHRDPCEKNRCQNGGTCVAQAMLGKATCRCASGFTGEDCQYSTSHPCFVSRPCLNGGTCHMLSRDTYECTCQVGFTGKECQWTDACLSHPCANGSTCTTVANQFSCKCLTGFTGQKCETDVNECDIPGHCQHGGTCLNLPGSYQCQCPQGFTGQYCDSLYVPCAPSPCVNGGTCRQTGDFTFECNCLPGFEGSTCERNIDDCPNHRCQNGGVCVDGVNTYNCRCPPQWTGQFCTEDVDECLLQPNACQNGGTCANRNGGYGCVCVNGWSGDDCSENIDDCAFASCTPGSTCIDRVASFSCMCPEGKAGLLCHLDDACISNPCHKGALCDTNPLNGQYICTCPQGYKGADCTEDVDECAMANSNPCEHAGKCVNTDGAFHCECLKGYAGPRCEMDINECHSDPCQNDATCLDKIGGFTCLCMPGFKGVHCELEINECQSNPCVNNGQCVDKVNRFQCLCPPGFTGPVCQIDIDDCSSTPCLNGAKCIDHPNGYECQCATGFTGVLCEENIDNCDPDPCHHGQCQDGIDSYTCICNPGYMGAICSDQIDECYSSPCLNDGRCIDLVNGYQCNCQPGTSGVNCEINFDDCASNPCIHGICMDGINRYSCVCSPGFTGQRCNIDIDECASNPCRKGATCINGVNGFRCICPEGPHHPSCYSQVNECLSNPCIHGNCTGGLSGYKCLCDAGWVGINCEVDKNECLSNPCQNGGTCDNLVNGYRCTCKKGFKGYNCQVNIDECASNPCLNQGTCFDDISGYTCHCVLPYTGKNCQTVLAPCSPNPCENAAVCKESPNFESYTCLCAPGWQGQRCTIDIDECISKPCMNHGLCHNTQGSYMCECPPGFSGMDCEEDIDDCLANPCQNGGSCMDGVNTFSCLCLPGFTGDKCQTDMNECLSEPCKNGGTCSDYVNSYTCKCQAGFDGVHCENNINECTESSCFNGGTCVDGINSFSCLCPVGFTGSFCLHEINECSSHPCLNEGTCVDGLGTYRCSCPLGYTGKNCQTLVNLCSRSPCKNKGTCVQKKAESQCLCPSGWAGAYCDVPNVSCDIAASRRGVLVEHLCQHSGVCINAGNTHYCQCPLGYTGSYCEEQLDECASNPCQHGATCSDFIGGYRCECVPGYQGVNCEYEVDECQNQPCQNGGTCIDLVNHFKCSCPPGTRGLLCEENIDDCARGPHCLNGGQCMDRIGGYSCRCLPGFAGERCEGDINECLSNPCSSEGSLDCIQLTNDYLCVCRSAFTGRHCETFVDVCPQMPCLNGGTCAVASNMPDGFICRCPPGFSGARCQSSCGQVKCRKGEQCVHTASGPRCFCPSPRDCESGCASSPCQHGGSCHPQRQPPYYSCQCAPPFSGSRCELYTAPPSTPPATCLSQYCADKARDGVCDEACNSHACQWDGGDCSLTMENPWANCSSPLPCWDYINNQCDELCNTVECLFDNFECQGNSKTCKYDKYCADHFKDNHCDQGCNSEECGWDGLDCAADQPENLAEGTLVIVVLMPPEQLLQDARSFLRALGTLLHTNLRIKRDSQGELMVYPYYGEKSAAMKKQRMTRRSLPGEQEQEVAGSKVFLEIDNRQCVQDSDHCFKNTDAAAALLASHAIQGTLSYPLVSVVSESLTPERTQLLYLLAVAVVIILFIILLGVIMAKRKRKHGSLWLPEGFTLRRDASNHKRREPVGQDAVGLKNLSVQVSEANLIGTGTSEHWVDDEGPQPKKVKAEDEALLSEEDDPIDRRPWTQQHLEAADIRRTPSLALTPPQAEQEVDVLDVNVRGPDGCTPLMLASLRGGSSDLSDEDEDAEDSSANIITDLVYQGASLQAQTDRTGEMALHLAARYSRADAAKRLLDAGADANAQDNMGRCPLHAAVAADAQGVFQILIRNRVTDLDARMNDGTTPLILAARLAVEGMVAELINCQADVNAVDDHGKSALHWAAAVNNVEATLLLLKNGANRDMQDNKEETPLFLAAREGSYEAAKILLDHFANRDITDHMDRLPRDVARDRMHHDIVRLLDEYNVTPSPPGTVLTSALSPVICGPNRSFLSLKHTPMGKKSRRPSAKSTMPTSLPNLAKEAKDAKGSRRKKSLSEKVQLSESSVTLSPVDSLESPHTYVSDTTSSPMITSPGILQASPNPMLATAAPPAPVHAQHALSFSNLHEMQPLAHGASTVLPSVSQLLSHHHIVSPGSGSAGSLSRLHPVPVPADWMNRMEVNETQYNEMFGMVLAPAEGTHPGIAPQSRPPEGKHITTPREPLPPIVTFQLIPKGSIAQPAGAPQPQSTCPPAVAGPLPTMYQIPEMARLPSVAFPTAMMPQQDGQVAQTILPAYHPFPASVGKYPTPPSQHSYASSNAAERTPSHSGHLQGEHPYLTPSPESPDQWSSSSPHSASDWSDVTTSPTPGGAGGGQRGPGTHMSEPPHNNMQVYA

Compound	composite z-score [1]	composite z-score [2]	composite z-score [3]	composite z-score [4]	composite z-score [5]	composite z-score [6]	composite z-score [7]	z-score [8]	composite z-score [9]	composite z-score [10]
COC(=O)[C@@]1(Cc2ccccc2)[C@H]2c3cc(C(=O)N(C)C)[nH]c3C[C@H]2CN1C(=O)c1ccccc1	0.469	-0.365	-0.0063	-0.12	0.335	1.03	0.954	1.82 (inactive)	-0.0765	0.0176
COc1cc2c(cc1O)C=[N+](C)CC2	-0.0131	-0.532	-0.172	-0.17	-0.718	-0.835	-0.286	-1.13 (inactive)	0.169	-0.639
CCCc1cc2c(n1Cc1ccco1)C(C)C1CN(C(=O)c3ccccc3)C(C)(C(=O)OC)C21 (stereo not given)	1.03	1.05	0.13	0.657	1.66	1.35	1.09	0.301 (inactive)	0.802	1.05
CCCc1cc2c(n1Cc1cccc(Cl)c1)C(C)C1CN(C(=O)c3ccccc3)C(C)(C(=O)OC)C21 (stereo not given)	1.04	0.49	0.169	0.241	1.51	1.92	1.11	0.703 (inactive)	0.578	0.192
COC(=O)[C@H]1[C@@H](O)[C@@]2(O)c3c(OC)cc(OC)cc3O[C@@]2(c2ccc(OC)cc2)[C@@H]1c1ccccc1	-0.327	0.287	-0.0894	0.52	0.514	0.167	0.357	0.128 (inactive)	0.0836	-0.152
CCCC[C@@H]1C[C@H]1[C@@H](NP(=O)(c1ccccc1)c1ccccc1)c1ccc(Cl)cc1	1.68	-1.94	-0.129	-0.0013	-0.438	0.291	0.142	0.695 (inactive)	-0.22	-0.0994
C=C(CC1(CNP(=O)(c2ccccc2)c2ccccc2)CC1)c1ccccc1	0.019	-0.115	0.179	0.33	0.777	1.69	0.525	-3.35 (inactive)	0.622	-0.0618
C=C(CC1(C(C)NP(=O)(c2ccccc2)c2ccccc2)CC1)c1ccccc1 (stereo not given)	0.21	-0.954	0.208	0.851	1.01	1.16	0.714	-3.03 (inactive)	0.881	0.113
CCc1cc2c(nc1CC)CCN(CCC(C)=NOC)C2	0.515	0.974	-0.0097	0.324	0.608	0.0159	0.763	2.07 (inactive)	0.497	0.113
OCc1ccc(C2=CC(C3CC3)N(Cc3sc4ccccc4c3Cl)CC2)cc1 (stereo not given)	0.0908	1.02	-0.107	0.261	0.166	0.503	1.14	-1.71 (inactive)	0.19	-0.0296
CN1CCc2nc(CO)c(CO)cc2C1	-0.304	0.267	-0.0982	0.401	0.528	0.0016	0.611	0.294 (inactive)	0.242	0.0881
CN1CCC(c2ccc(CO)cc2)=CC1c1cccs1 (stereo not given)	-0.182	-0.191	-0.128	-0.53	-0.131	0.0188	1.04	1.68 (inactive)	0.13	-0.134
OCc1ccc(C2=CC(c3cccs3)N(Cc3cccc(OC(F)(F)F)c3)CC2)cc1 (stereo not given)	-0.0593	0.466	-0.0996	-0.242	-0.515	0.764	0.536	-0.39 (inactive)	-0.0002	0.0908
COC(=O)C1(C)C=C2C(=C(C)C(=O)C2C)CN1 (stereo not given)	1.28	-0.297	-0.0627	-0.195	-0.483	0.367	1.55	3.71 (inactive)	0.706	0.107
COc1cc2c(cc1O)C(C)N(C)CC2 (stereo not given)	0.661	-0.144	-0.0345	-0.021	0.358	-0.0581	1.14	-1.13 (inactive)	-0.0662	0.176
CCCC=C(CCC)[C@@H](NP(=O)(c1ccccc1)c1ccccc1)c1ccccc1	-0.335	0.0595	0.0354	0.33	1.25	-0.0154	0.318	-0.763 (inactive)	0.714	0.408

Compound	composite z-score [1]	composite z-score [2]	composite z-score [3]	composite z-score [4]	composite z-score [5]	composite z-score [6]	composite z-score [7]	z-score [8]	composite z-score [9]	composite z-score [10]
C[C@@H]1Cc2c(cnc3c2CN(C)CC3)CO1	-0.0578	0.442	-0.105	0.0502	-0.163	-0.93	-0.206	-0.989 (inactive)	0.0686	0.312
CCCc1cc2c(n1CCO)C(C)C1CN(C(=O)c3ccccc3)C(C)(C(=O)OC)C21 (stereo not given)	1.44	1.73	0.374	0.0514	1.66	1.21	1.14	2.02 (inactive)	1.44	0.593
COC(=O)[C@H]1[C@H](c2ccccc2)C(=O)[C@]2(O)c3ccccc3O[C@@]12c1ccccc1	-0.521	0.824	-0.0894	0.273	0.472	0.113	0.348	-2.68 (inactive)	-0.12	-0.236
CCOC(=O)[C@H]1CC=C2C(=O)Oc3ccccc3[C@@H]21	0.0468	-0.775	-0.083	-0.491	-0.316	0.833	-0.169	0.48 (inactive)	-0.203	-0.0645
CCOC(=O)[C@H]1CC=C2C(=O)Oc3ccc(Br)cc3[C@@H]21	0.165	0.384	-0.161	-0.332	-0.664	0.994	0.727	-0.818 (inactive)	-0.598	-0.134
COC(=O)[C@@]1(Cc2ccccc2)[C@H]2c3cc(C(=O)N(C)C)n(C)c3C[C@H]2CN1C(=O)c1ccccc1	0.739	-0.389	0.175	0.536	1.59	2.02	1.14	1.51 (inactive)	0.566	0.189
C[C@@H]1OC=C2[C@@H](O)[C@H]3O[C@H]3C(=O)[C@]23[C@H]1[C@H]1C2=C([C@@H](O)[C@H]4O[C@H]4C2=O)[C@@H]3O[C@@H]1C	-0.532	0.0437	-0.169	-0.0391	0.121	-0.854	-0.372	-0.165 (inactive)	-0.192	0.0274
COC(=O)[C@H]1C(=O)c2ccccc2O[C@@](C(=O)OC)(c2ccccc2)[C@@H]1c1ccccc1	-0.384	-0.262	-0.149	0.179	0.343	-0.454	-1.02	-0.748 (inactive)	-0.204	-0.134
COC(=O)[C@@]1(Cc2ccc(F)cc2)[C@H]2c3cc(C(=O)N(C)C)[nH]c3C[C@H]2CN1C(=O)c1ccccc1	0.0665 [setting not given]	-0.441 [setting not given]	-0.162 [setting not given]	0.203 [setting not given]	1.35	0.986	1.06	0.832 [setting not given] (inactive)	0.656	-0.236
COC(=O)NCC=Cc1nc(CCC=CC(=O)O[C@H]2CC3CC(=O)O[C@@H](C=CCC(C)C)C[C@@H]4CC[C@H](C)[C@@H](C[C@@H](OC)C[C@H](C2)O3)O4)co1	-0.117	-0.381	-0.114	-0.328	-0.896	-0.657	-0.905	0.524 (inactive)	-0.15	-0.12
C[C@H]1O[C@H]2C3=C(C(=O)[C@@H]4O[C@@H]4[C@@H]3O)[C@@H]1[C@@H]1[C@@H](C)OC=C3[C@@H](O)[C@H]4O[C@H]4C(=O)[C@]312	-0.294	0.0164	-0.102	-0.494	-0.468	-0.48	-0.894	-2.19 (inactive)	-0.293	-0.0994
CN1CCC(c2ccc(CO)cc2)=CC1C1CC1 (stereo not given)	-0.394	-0.0038	-0.158	-0.301	-0.616	-0.292	0.839	0.666 (inactive)	-0.337	-0.164
CC1N(P(=O)(c2ccccc2)c2ccccc2)CC(O)(c2ccccc2)CC12CC2 (stereo not given)	0.401 and 0.0381	-1.21 and -0.157	0.0161 and 0.221	0.309 and 0.352	0.621 and 1.54	2 and 1.82	1.41 and 0.526	2.45 (inactive) and -0.78 (inactive)	-0.0551 and 1.02	0.238 and 0.535
CCCc1cc2c(n1Cc1ccc(C)cc1)C(C)C1CN(C(=O)c3ccccc3)C(C)(C(=O)OC)C21 (stereo not given)	1.37	1.32	0.459	1.14	1.43	1.32	1.08	-0.876 (inactive)	1.95	0.321
c1ccc(-c2cc3c(nc2-c2ccccc2)CCNC3)cc1	0.0329	-0.112	-0.0494	-0.296	-0.634	-0.0361	-0.969	-0.148 (inactive)	0.0294	-0.374
O=P(c1ccccc1)(c1ccccc1)N1CC2(CC2)CC(O)(c2ccccc2)C1 (stereo not given)	0.234	-0.86	0.0316	0.862	1.65	0.963	1.33	-2.28 (inactive)	0.553	0.21
